Laboratory results as given in PMC4552634, “A New Set of Chemical Starting Points with Plasmodium falciparum Transmission-Blocking Potential for Antimalarial Drug Discovery” (PLoS ONE, 2015).
Out of some 13,000 compounds screened, about 3,200 (25%) showed an effect of 50% or more. Some of the results follow.

What follows are compounds tested on P. falciparum stage V gametocytes. Details: 48 h, 5 µM; inhibitor.
Design: BacTiter-Glo ATP luminescence viability of purified stage V gametocytes in 384-well plates, per cent inhibition versus DMSO
For `COc1ccc(NC(=O)[C@H](CC(C)C)Nc2cc(C)nc(NCCc3ccccc3)n2)cc1` [TCMDC-134778], the “% Inhibition” value was 31.74%. With `Nc1nc(N)c2c(ccc3c2ccn3Cc2ccccc2)n1` [TCMDC-141977] the “% Inhibition” value was 66.05%. For `CC1(C)[C@H]2CC[C@@H](CNc3nc(NCC(=O)Nc4ccc5ccccc5c4)nc(N4CCC(N5CCCC5)CC4)n3)[C@@H]1C2` [TCMDC-139977], the “% Inhibition” value was 10.19%. With `COc1cccc(C2CCN(CCN3CCC(NC(=O)c4ccc(-c5ccc(C(F)(F)F)cc5)cc4)CC3)CC2)c1` [TCMDC-138819] the “% Inhibition” value was 18.98%. For `CCN1CCC(N(Cc2ccc(-c3ccc(C(F)(F)F)cc3)cc2)C(=O)Cn2c(CCc3cccc(F)c3F)nc(=O)c3ccccc32)CC1` [TCMDC-141048], the “% Inhibition” value was 116.3%. In the case of `N#Cc1ccc2nc(-c3ccccc3)[nH]c2c1` [TCMDC-137223], the “% Inhibition” value is reported as 19.91%. In the case of `O=C(NCc1cccc(C(F)(F)F)c1)[C@@H]1CCCN1C(=O)c1ccc(O)c(-c2ccc(Cl)c(Cl)c2)c1` [TCMDC-140832], the “% Inhibition” value is reported as 33.81%. `O=C(Cc1ccsc1)NCC(c1ccccc1Cl)c1c[nH]c2ccccc12` (stereo not drawn) [TCMDC-125251] was tested, and the “% Inhibition” value was 11.67%. `O=C1NC(c2ccccc2)C2(CCN(CC(O)COc3cccc4ncccc34)CC2)O1` (stereo not drawn) [TCMDC-136710] was tested, and the “% Inhibition” value was -26.23%. `CSc1ccccc1NC(=S)NC1CCN(CCCCCNC(=O)/C=C/c2ccc(Cl)c(Cl)c2)CC1` [TCMDC-139391] was tested, and the “% Inhibition” value was 14.69%. With `O=C(Nc1ccc(-c2cccc(-c3nc4ccc(C(F)(F)F)cc4[nH]3)c2)cc1)c1csnn1` [TCMDC-136903] the “% Inhibition” value was -25.31%. In the case of `O=c1cc(NC[C@@H]2CCC[C@@H]2NCc2ccc(Cl)c(Cl)c2)[nH]c2ccccc12` [TCMDC-139627], the “% Inhibition” value is reported as -25.41%. For `CCOc1c(Br)cc(C)cc1CNCCCNc1nc2ccccc2[nH]1` [TCMDC-140090], the “% Inhibition” value was 7.25%. For `CN(N=Cc1ccccc1)C(N)=NCCCC#Cc1cccc(CN2CCCC2)c1` [TCMDC-136886], the “% Inhibition” value was 99.7%. With `O=C(NCC1CC1)C1CCN(C(c2ccccc2)c2nc3ccccc3s2)CC1` (stereo not drawn) [TCMDC-135523] the “% Inhibition” value was -36.83%. `COc1ccc(NC(=O)c2ccc3[nH]c(-c4ccc(Cl)cc4)cc3c2)cc1OCCN(C)C` [TCMDC-138706] was tested, and the “% Inhibition” value was -82.62%. With `NCC1(c2nc(-c3ccc(Cl)c(O)c3)c(-c3ccncc3)[nH]2)CCCCC1` [TCMDC-141154] the “% Inhibition” value was 57.41%. In the case of `O=C(/C=C/c1ccccc1Cl)Nc1ccc(Br)c(OCCN2CCCCC2)c1` [TCMDC-140959], the “% Inhibition” value is reported as -53.57%. In the case of `COc1cccc(C(=O)NCCc2cccc(Cl)c2)c1OCc1ccccc1` [TCMDC-141235], the “% Inhibition” value is reported as -13.17%. In the case of `CCNc1cc(C(=O)N[C@@H](Cc2ccccc2)[C@H](O)CNC(C)CCCC(C)C)cc(N2CCCS2(=O)=O)c1` (stereo partly drawn) [TCMDC-138825], the “% Inhibition” value is reported as 1.46%. With `CCCc1cn2c3c(cc(C(=O)N[C@@H](Cc4ccccc4)[C@H](O)CNC4CCCCC4)cc13)N(CC)S(=O)(=O)CC2` [TCMDC-135773] the “% Inhibition” value was 81.38%. With `CS(=O)(=O)CCN(CCS(C)(=O)=O)Cc1ccc(-c2ccc3ncnc(Nc4ccc(OCc5cccc(F)c5)c(Cl)c4)c3c2)o1` [TCMDC-138624] the “% Inhibition” value was 0.5882%. In the case of `CCc1cccc2c(C#N)cn(CC(=O)NCCc3ccccc3)c12` [TCMDC-124363], the “% Inhibition” value is reported as 56.03%. In the case of `O=c1[nH]c2ccc(Nc3nccc(NCCc4ccccc4)n3)cc2[nH]1` [TCMDC-136805], the “% Inhibition” value is reported as -64.58%. `c1ccc(Oc2ccc(Nc3ccnc4cc(-c5ccc(CN6CCNCC6)o5)ccc34)cc2)nc1` [TCMDC-138421] was tested, and the “% Inhibition” value was 97.92%. With `Cc1ccc(Nc2nccc(Nc3ccc4c(C)[nH]nc4c3)n2)cc1F` [TCMDC-138542] the “% Inhibition” value was -63.2%. `CC(C)CSc1cc(C(=O)Nc2cc(Cl)ccc2O)ccn1` [TCMDC-138874] was tested, and the “% Inhibition” value was -25.81%. For `COc1cc(N)c(Cl)cc1C(=O)NCC1CCN(c2nc(C)cc(C)n2)CC1` [TCMDC-124850], the “% Inhibition” value was 17.19%. For `CC(C)(CNC(=O)[C@@H]1CCCCN1)c1nc(-c2ccc(Cl)c(O)c2)c(-c2ccncc2)[nH]1` [TCMDC-141079], the “% Inhibition” value was -69.36%. For `Cc1[nH]c(C)c(-c2ccc(OCCCc3ccccn3)cc2)c(=O)c1Br` [TCMDC-135795], the “% Inhibition” value was 65.53%. `CC(CCCCC(=O)Nc1ccc(CC(C)NCCc2cccc(Cl)c2)cc1)NCCc1cccc(Cl)c1` (stereo not drawn) [TCMDC-139799] was tested, and the “% Inhibition” value was 105.4%. With `O=C(NC1CCCCC1)c1ccc(O)c(-c2cccc(C(F)(F)F)c2)c1` [TCMDC-140163] the “% Inhibition” value was -1.763%. In the case of `Nc1ncc(-c2cccc(OCc3ccccc3)c2)cc1-c1nnc2ccc(Cl)nn12` [TCMDC-134853], the “% Inhibition” value is reported as -7.115%. `COC(=O)c1ccc(-c2ccc(C(=O)NCC3CCN(c4nc(N)c5cc(OC)c(OC)cc5n4)CC3)cc2)cc1` [TCMDC-138721] was tested, and the “% Inhibition” value was 127%. For `CCCCc1ccccc1NS(=O)(=O)c1ccc(OC)c(N2CCNCC2)c1` [TCMDC-139238], the “% Inhibition” value was 19.7%. For `COc1ccc(C=CC(=O)NC(=O)c2ccccc2OC(=O)c2ccccc2)cc1OC` [TCMDC-125709], the “% Inhibition” value was 14.45%. For `CC[C@H](C)CNC(=O)c1cncc(-c2cccc(CN(C)C3CCN(C)CC3)c2)c1` [TCMDC-134225], the “% Inhibition” value was 17.67%. In the case of `CC1(C)Cc2c([nH]c3ccccc23)C(CCCCCCCCC2=NC(C)(C)Cc3c2[nH]c2ccccc32)=N1` [TCMDC-137565], the “% Inhibition” value is reported as 110.1%. `CC1(C)CCCN(c2ncc(-c3cccc(CNCc4ccccc4O)c3)cn2)C1` [TCMDC-133139] was tested, and the “% Inhibition” value was 32.42%. In the case of `CNC(=O)c1cnc(Nc2ccc(N3CCN(C)CC3)c(C)c2)nc1NC` [TCMDC-134162], the “% Inhibition” value is reported as 36.76%. With `COc1cc(OC)c2c(C)cc(NCCCn3ccnc3)nc2c1` [TCMDC-125762] the “% Inhibition” value was 61.26%. `Cc1ccc(NC(=O)c2cn(-c3ccccc3)nc2-c2ccc(F)cc2)cc1[N+](=O)[O-]` [TCMDC-125590] was tested, and the “% Inhibition” value was -12.22%. With `CC(C)(C)c1cc(C(=O)Nc2cccnc2)cc(C(=O)Nc2cccnc2)c1` [TCMDC-125788] the “% Inhibition” value was -16.11%. For `Cc1cc(Nc2ccnc(-c3ccc(Cl)cc3)n2)ccn1` [TCMDC-141398], the “% Inhibition” value was -5.017%. With `CCOc1ccc(C(C)NC(=O)Cc2ccccc2F)cc1OCC` (stereo not drawn) [TCMDC-123564] the “% Inhibition” value was 31.28%. For `COc1ccc(Br)cc1/C=C/C(=O)Nc1ccc2c(c1)CCCN(C)C2` [TCMDC-133717], the “% Inhibition” value was 27.94%. In the case of `CN(C)CCC(O)(c1ccc(Br)cc1)c1cccnc1` (stereo not drawn) [TCMDC-131412], the “% Inhibition” value is reported as -6.865%. With `N#Cc1ccc2c(c1)CCN(CCC1CCC(NC(=O)c3cc4ccc(Cl)cc4[nH]3)CC1)C2` (stereo not drawn) [TCMDC-139194] the “% Inhibition” value was -33.95%. In the case of `COc1ccccc1CCNc1nc(C)cc(N[C@@H](CC(C)C)C(=O)NCc2cccc(F)c2)n1` [TCMDC-134863], the “% Inhibition” value is reported as 80.77%. In the case of `O=C1NC(c2ccc(N3CCCCCC3)cc2)Nc2ccccc21` (stereo not drawn) [TCMDC-125058], the “% Inhibition” value is reported as 38.08%. `O=S(=O)(Nc1ccc2nccc(N3CCNCC3)c2c1)c1ccc(-c2ccccc2)cc1` [TCMDC-139546] was tested, and the “% Inhibition” value was 12.57%. In the case of `COc1ccc(NC(=O)N2CCc3ccc(OCCN(C(C)C)C(C)C)cc32)cc1C(F)(F)F` [TCMDC-140253], the “% Inhibition” value is reported as -24.24%. `Cc1ccccc1NC1=NC(=S)N(c2cccc(C(F)(F)F)c2)C12CCC(C(C)(C)C)CC2` (stereo not drawn) [TCMDC-125677] was tested, and the “% Inhibition” value was 20.36%. With `O=S(=O)(c1cc(Cl)c(Cl)cc1Cl)N1CCCCC(c2ccc(C(F)(F)F)cc2)=N1` [TCMDC-134542] the “% Inhibition” value was -0.152%. In the case of `NS(=O)(=O)c1cccc(-c2ccc3nccc(-c4cccc(S(N)(=O)=O)c4)c3c2)c1` [TCMDC-138902], the “% Inhibition” value is reported as 75.33%. In the case of `Fc1cc(Cl)ccc1Nc1ccnc2cc(-c3scnc3CNCCN3CCOCC3)ccc12` [TCMDC-138442], the “% Inhibition” value is reported as 15.08%. For `CCc1c(CCNCCCCCCNCCc2ccc(Br)cc2)ccc(OC)c1OC` [TCMDC-132045], the “% Inhibition” value was 110%. `C=C(C)CSc1nc2c(c(=O)n1Cc1ccco1)C1(CCCCC1)Cc1ccccc1-2` [TCMDC-123895] was tested, and the “% Inhibition” value was 6.726%. `Cc1cc(N[C@@H](Cc2ccccc2)C(=O)NCCOc2ccccc2)nc(NCCc2ccccc2)n1` [TCMDC-134869] was tested, and the “% Inhibition” value was 38.23%. With `O=C(Nc1cc(Cl)ccc1O)c1cnn2c(C(F)(F)F)cc(-c3cccs3)nc12` [TCMDC-125807] the “% Inhibition” value was -56.02%. For `CN1CCC(N(Cc2ccc(N3CCN(Cc4c[nH]c5ccc(Cl)cc45)CC3)nc2)C2CC2)CC1` [TCMDC-125090], the “% Inhibition” value was 56.06%. With `CCCCOC(=O)c1ccc(NC(=O)Nc2ccc(Cn3ncc(N4CCCNCC4)c(Cl)c3=O)cc2)cc1` [TCMDC-133323] the “% Inhibition” value was -2.086%. `Cc1cccc(-c2nn(-c3ccccc3)c3[nH]c(=O)c(CNC4CCCC4)cc23)c1` [TCMDC-136663] was tested, and the “% Inhibition” value was 9.349%. In the case of `COc1ccc2nc(-c3ccc(C(=O)NCCCN4CCN(c5cc(Cl)ccc5OC)CC4)cc3)[nH]c2c1` [TCMDC-140024], the “% Inhibition” value is reported as -1.879%. With `CC1(C)N=C(N)N=C(N)N1OCCCOc1cccc(C(=O)O)c1` [TCMDC-124025] the “% Inhibition” value was 22.26%. In the case of `Cc1cccc(Nc2nccc(NCC(O)c3cccc(C(F)(F)F)c3)n2)c1` (stereo not drawn) [TCMDC-136582], the “% Inhibition” value is reported as 10%. In the case of `CCCOc1cccc(C(=O)N[C@@H](Cc2ccccc2)[C@H](O)CNCc2ccccc2OC)c1` [TCMDC-136706], the “% Inhibition” value is reported as 81.52%. In the case of `COc1ccc(CC2(c3ccc(F)cc3)N=C(N)N(CCCc3cccnc3)C2=O)cc1` (stereo not drawn) [TCMDC-136541], the “% Inhibition” value is reported as 12.34%. In the case of `Cc1nc2nc(N)nc(N)c2c(C)c1Cc1ccc(C#N)cc1` [TCMDC-137653], the “% Inhibition” value is reported as -12.58%.
